Here are results for ten molecules from the supplement of paper PMC10981050.

Molecules are shown by their SMILES. Where “and” joins values, the source holds several entries; their conditions need not be identical. Equal entries are not always repeated. Structures can show the parent of a compound that is named as a salt.

Experiment in all cases: cell viability relative to vehicle control; higher = less cytotoxic
Settings in all cases: 10 µM

In assay [1] the test system is K562. The essentials: (§1)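 Each screen used CRISPR-edited mutant and wild-type clones from four leukaemia lines. Compounds were acoustically dispensed at a single 10 µM dose, and CellTiter-Glo luminescence was read after 48 h with the supernatant first removed. Viability was analysed in Genedata Screener and given as percent of the on-plate vehicle control.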
Assay [2] relates to MARIMO. The essentials:
as §1

In assay [3] the test system is MOLM14. The essentials:
as §1

The subject of assay [4] is OCI-AML2. Summed up:
as §1

Turning to `CCCCNc1ncc(C(=O)NCc2ccc(-n3ccnc3)cc2)c(NC2CCC(O)CC2)n1` (stereo not given), the cell viability (usually a read-out of living cells in per cent, often relative to untreated cells) in assay [1] (SRSF2 genotype: SRSF2 P95H/wt) was 84.4%; in assay [1] (SRSF2 genotype: SRSF2 wt/wt) it was 72.8%; in assay [2] (SRSF2 genotype: SRSF2 P95H/wt), 73%; in assay [2] (SRSF2 genotype: SRSF2 wt/wt), 83.9%; in assay [3] (SRSF2 genotype: SRSF2 P95H/wt), 25.6%; in assay [3] (SRSF2 genotype: SRSF2 wt/wt), 20.8%. Moreover, the cell viability in assay [4] (SRSF2 genotype: P95H/wt) was 48.4%; in assay [4] (SRSF2 genotype: wt/wt) it was 52.1%.

As for `COc1cc2c(cc1OC)CC(=O)N(CCCN(C)C[C@H]1Cc3cc(OC)c(OC)cc31)CC2` [Ivabradine HCl (Procoralan)], the cell viability in assay [1] (SRSF2 genotype: SRSF2 P95H/wt) is 97.8% and 97.4%; in assay [1] (SRSF2 genotype: SRSF2 wt/wt), 93.7%; in assay [2] (SRSF2 genotype: SRSF2 P95H/wt), 97.4%; in assay [2] (SRSF2 genotype: SRSF2 wt/wt), 109%; in assay [3] (SRSF2 genotype: SRSF2 P95H/wt), 99.6%; in assay [3] (SRSF2 genotype: SRSF2 wt/wt) it was 106%. Besides, the cell viability in assay [4] (SRSF2 genotype: P95H/wt) amounted to 95.8%; in assay [4] (SRSF2 genotype: wt/wt), 107%.

Consider `CCCCC(F)(F)[C@@]1(O)CC[C@H]2[C@@H](CC(=O)[C@@H]2CCCCCCC(=O)O)O1` [Lubiprostone], for which the cell viability in assay [1] (SRSF2 genotype: SRSF2 P95H/wt) was 101% and 100%; in assay [1] (SRSF2 genotype: SRSF2 wt/wt), 104%; in assay [2] (SRSF2 genotype: SRSF2 P95H/wt) it was 93.9%; in assay [2] (SRSF2 genotype: SRSF2 wt/wt) it was 98%; in assay [3] (SRSF2 genotype: SRSF2 P95H/wt), 84.5%; in assay [3] (SRSF2 genotype: SRSF2 wt/wt), 98.8%. Further, the cell viability in assay [4] (SRSF2 genotype: P95H/wt) is 83.6%; in assay [4] (SRSF2 genotype: wt/wt) it was 88%.

Regarding `O=C(Nc1ccc2c(O)cc(S(=O)(=O)O)cc2c1)Nc1ccc2c(O)cc(S(=O)(=O)O)cc2c1` [AMI-1, free acid], the cell viability in assay [1] (SRSF2 genotype: SRSF2 P95H/wt) was 105% and 92.6%; in assay [1] (SRSF2 genotype: SRSF2 wt/wt), 109%; in assay [2] (SRSF2 genotype: SRSF2 P95H/wt), 100%; in assay [2] (SRSF2 genotype: SRSF2 wt/wt), 110%; in assay [3] (SRSF2 genotype: SRSF2 P95H/wt), 103%; in assay [3] (SRSF2 genotype: SRSF2 wt/wt), 108%. Besides, the cell viability in assay [4] (SRSF2 genotype: P95H/wt) turned out to be 109%; in assay [4] (SRSF2 genotype: wt/wt), 112%.

`CO/N=C(\C(=O)N[C@@H]1C(=O)N2C(C(=O)[O-])=C(C[n+]3cccc4c3CCC4)CS[C@H]12)c1csc(N)n1` [Cefpirome sulfate]: the cell viability was 100% and 107% in assay [1] (SRSF2 genotype: SRSF2 P95H/wt); 106% in assay [1] (SRSF2 genotype: SRSF2 wt/wt); 94.2% in assay [2] (SRSF2 genotype: SRSF2 P95H/wt); 108% in assay [2] (SRSF2 genotype: SRSF2 wt/wt); 103% in assay [3] (SRSF2 genotype: SRSF2 P95H/wt); 103% in assay [3] (SRSF2 genotype: SRSF2 wt/wt). In addition, the cell viability is 101% in assay [4] (SRSF2 genotype: P95H/wt) and 104% in assay [4] (SRSF2 genotype: wt/wt).

As for `O=C(Nc1ccc(OC(F)(F)F)cc1)c1sccc1NCc1ccnc2ccccc12`, the cell viability is 44.9% and 48.7% in assay [1] (SRSF2 genotype: SRSF2 P95H/wt); 43.4% in assay [1] (SRSF2 genotype: SRSF2 wt/wt); 49.2% in assay [2] (SRSF2 genotype: SRSF2 P95H/wt); 42.3% in assay [2] (SRSF2 genotype: SRSF2 wt/wt); 39% in assay [3] (SRSF2 genotype: SRSF2 P95H/wt); 29.1% in assay [3] (SRSF2 genotype: SRSF2 wt/wt). In addition, the results for the cell viability in assay [4] (SRSF2 genotype: P95H/wt) and in assay [4] (SRSF2 genotype: wt/wt) were 24% and 27.2%, respectively.

For the molecule `CN1c2cc(O)c(N=NC(N)=O)cc2CC1S(=O)(=O)O` (stereo not given) [Carbazochrome sodium sulfonate], the cell viability was 99.4% and 97% in assay [1] (SRSF2 genotype: SRSF2 P95H/wt); 95.2% in assay [1] (SRSF2 genotype: SRSF2 wt/wt); 92.7% in assay [2] (SRSF2 genotype: SRSF2 P95H/wt); 98.7% in assay [2] (SRSF2 genotype: SRSF2 wt/wt); 97% in assay [3] (SRSF2 genotype: SRSF2 P95H/wt); 99.3% in assay [3] (SRSF2 genotype: SRSF2 wt/wt). Further, the cell viability in assay [4] (SRSF2 genotype: P95H/wt) turned out to be 99.1%; in assay [4] (SRSF2 genotype: wt/wt), 106%.

On to `O=C(O)C(Cc1c[nH]c2ccccc12)N1C(=O)c2ccccc2C1=O` (stereo not given), for which the cell viability was 104% and 96.9% in assay [1] (SRSF2 genotype: SRSF2 P95H/wt); 103% in assay [1] (SRSF2 genotype: SRSF2 wt/wt); 96.8% in assay [2] (SRSF2 genotype: SRSF2 P95H/wt); 104% in assay [2] (SRSF2 genotype: SRSF2 wt/wt); 99.2% in assay [3] (SRSF2 genotype: SRSF2 P95H/wt); 99.3% in assay [3] (SRSF2 genotype: SRSF2 wt/wt). Besides, the cell viability in assay [4] (SRSF2 genotype: P95H/wt) is 93.2%; in assay [4] (SRSF2 genotype: wt/wt), 98.5%.

With `NNC(=O)c1ccncc1` [Isoniazid (Tubizid)], the cell viability in assay [1] (SRSF2 genotype: SRSF2 P95H/wt) was 106% and 109%; in assay [1] (SRSF2 genotype: SRSF2 wt/wt), 112%; in assay [2] (SRSF2 genotype: SRSF2 P95H/wt) it was 101%; in assay [2] (SRSF2 genotype: SRSF2 wt/wt) it was 107%; in assay [3] (SRSF2 genotype: SRSF2 P95H/wt), 107%; in assay [3] (SRSF2 genotype: SRSF2 wt/wt) it was 106%. For the same molecule, the cell viability was 102% in assay [4] (SRSF2 genotype: P95H/wt) and 115% in assay [4] (SRSF2 genotype: wt/wt).

As to `CC(=O)[O-].[K+]` [Potassium acetate], the cell viability in assay [1] (SRSF2 genotype: SRSF2 P95H/wt) is 100% and 97.3%; in assay [1] (SRSF2 genotype: SRSF2 wt/wt), 103%; in assay [2] (SRSF2 genotype: SRSF2 P95H/wt), 106%; in assay [2] (SRSF2 genotype: SRSF2 wt/wt), 97.5%; in assay [3] (SRSF2 genotype: SRSF2 P95H/wt), 96.7%; in assay [3] (SRSF2 genotype: SRSF2 wt/wt), 99.6%. In addition, the results for the cell viability in assay [4] (SRSF2 genotype: P95H/wt) and in assay [4] (SRSF2 genotype: wt/wt) were 111% and 93.4%, respectively.
